Inhibition data for 30 compounds are collected here from ChEMBL document CHEMBL1157539, “Thousands of chemical starting points for antimalarial lead identification” (Nature, 2010).

For orientation: Inhibition means the relative decrease from the control value, in per cent. Low values mean a response near the control, high ones a response far below the control.

Structures are written as SMILES.

Common to all, as to type: functional
Experiment [1] has as its system Plasmodium falciparum. Description: GSK_TCMDC: Inhibition of Plasmodium falciparum 3D7 in whole red blood cells, using parasite LDH activity as an index of growth. Test compounds present at 2uM.
In experiment [2] the test system is Plasmodium falciparum. Description: GSK_TCMDC: Inhibition of Plasmodium falciparum Dd2 in whole red blood cells, using parasite LDH activity as an index of growth. Test compounds present at 2uM.
For the next experiment, the system named is HepG2. Kind of experiment: GSK_TCMDC: Percent inhibition of human HepG2 cell line. Test compounds present at 10uM.

With `Cn1ccc2c3c(N)nc(N)nc3ccc21`, the Inhibition with Plasmodium falciparum [1] is 91%; with Plasmodium falciparum [2], 17%; in the experiment with HepG2, 59%.

Regarding `Cc1ccc(Cn2nc(Cl)c(N3CCCNCC3)cc2=O)cc1NC(=O)Nc1ccc(-c2ccccc2)cc1.O=C(O)C(F)(F)F`, the Inhibition is 100% with Plasmodium falciparum [1], 55% in the experiment with Plasmodium falciparum [2] and 90% in the experiment with HepG2.

On to `CC1CCCCN1CCCNc1nc(NCc2ccccc2)c2ccccc2n1` (stereo not given), for which the results for the Inhibition in the experiment on Plasmodium falciparum [1], in the experiment with Plasmodium falciparum [2] and with HepG2 were 95%, 14% and 24%, respectively.

As to `O=C(Nc1cccc(C(F)(F)F)c1)Nc1cc(F)c(F)cc1Cl`, the Inhibition turned out to be 83% in the experiment with Plasmodium falciparum [1], 98% in the experiment with Plasmodium falciparum [2] and 0% in the experiment on HepG2.

In the case of `CCCN(CCC)CC(O)COc1ccccc1C(=O)Nc1ccccc1` (stereo not given), the Inhibition in the experiment on Plasmodium falciparum [1] was 92%; with Plasmodium falciparum [2] it was 95%; with HepG2, 6%.

For the compound `NCC(NC(=O)c1ccc(-c2c[nH]c3ncccc23)s1)c1ccccc1.O=CO` (stereo not given), the Inhibition in the experiment on Plasmodium falciparum [1] was 95%; in the experiment with Plasmodium falciparum [2], 87%; in the experiment on HepG2, 52%.

`CCCC(C)NC(=O)/C=C/c1ccccc1-c1cccc(OC)c1` (stereo not given): the figures for the Inhibition in the experiment with Plasmodium falciparum [1], with Plasmodium falciparum [2] and in the experiment with HepG2 were 87%, 59% and 0%, respectively.

Consider `Cc1cc(=NN=Cc2cccc(F)c2)c2ccc(F)cc2[nH]1`, for which the results for the Inhibition in the experiment on Plasmodium falciparum [1], in the experiment on Plasmodium falciparum [2] and in the experiment on HepG2 were 100%, 99% and 2%, respectively.

Regarding `CCN(CC)CCN(Cc1ccc(-c2ccc(C(F)(F)F)cc2)cc1)C(=O)Cn1c(CCc2cc(F)cc(F)c2F)nc(=O)c2ccccc21.O=C(O)C(O)C(O)C(=O)O`, the Inhibition was 100% in the experiment with Plasmodium falciparum [1], 77% with Plasmodium falciparum [2] and 36% in the experiment with HepG2.

On to `Cc1cc2ncn(-c3nccc(NCc4cccnc4)n3)c2cc1C.O=C(O)C(F)(F)F`, for which the Inhibition in the experiment on Plasmodium falciparum [1] is on record as 99%; in the experiment with Plasmodium falciparum [2] it was 98%; with HepG2, 0%.

For the compound `CCNc1cc(C(=O)N[C@@H](Cc2ccccc2)[C@H](O)CNCCc2ccccc2)cc(N2CCCCS2(=O)=O)c1.Cl`, the Inhibition in the experiment on Plasmodium falciparum [1] is on record as 98%; in the experiment on Plasmodium falciparum [2] it was 91%; with HepG2 it was 14%.

`O=C(NCC1CCC(CNCCc2ccccc2)CC1)Nc1ccc(Cl)c(Cl)c1` (stereo not given): the Inhibition was determined as 96% in the experiment with Plasmodium falciparum [1], 0% in the experiment on Plasmodium falciparum [2] and 24% in the experiment with HepG2.

For `CC(C)C(NC(=O)Cc1cccc2ccccc12)C(=O)Nc1cccc(C#N)c1` (stereo not given), the Inhibition in the experiment on Plasmodium falciparum [1] stood at 92%; with Plasmodium falciparum [2], 91%; in the experiment on HepG2, 0%.

In the case of `CCN(CC)CCN(Cc1ccc(-c2ccc(C(F)(F)F)cc2)cc1)C(=O)Cn1c(CCc2ccc(F)c(F)c2F)nc(=O)c2ccccc21.O=C(O)C(O)C(O)C(=O)O`, the Inhibition in the experiment with Plasmodium falciparum [1] was found to be 97%; with Plasmodium falciparum [2], 66%; with HepG2 it was 38%.

For the compound `CN(C)CCCNc1ncnc2c1[nH]c1ccc(Br)cc12`, the Inhibition is reported as 100% with Plasmodium falciparum [1], 19% in the experiment on Plasmodium falciparum [2] and 3% in the experiment on HepG2.

With `N=C(/N=C(/NCCCCCCN/C(=N\C(=N)Nc1ccc(Cl)cc1)N1CCCCC1)N1CCCCC1)Nc1ccc(Cl)cc1`, the Inhibition is 100% in the experiment on Plasmodium falciparum [1], 98% in the experiment on Plasmodium falciparum [2] and 0% with HepG2.

Consider `C[C@@H](Oc1cc(-n2cnc3ccc(NC(=O)NC(C)(C)C)cc32)sc1C(N)=O)c1ccccc1Cl`, for which the figures for the Inhibition in the experiment with Plasmodium falciparum [1], in the experiment on Plasmodium falciparum [2] and in the experiment on HepG2 were 95%, 97% and 28%, respectively.

Regarding `O=C(Nc1ccc(OC2CCN(Cc3ccco3)CC2)c(Cl)c1)c1ccc2ncccc2c1.O=C(O)C(F)(F)F`, the Inhibition in the experiment on Plasmodium falciparum [1] stood at 97%; with Plasmodium falciparum [2] it was 40%; in the experiment with HepG2, 0%.

As for `O=C(O)C(F)(F)F.Oc1ccc(CCNc2nc(NCCCOc3ccccc3-c3ccc(F)cc3)nc(N3CCNCC3)n2)cc1`, the Inhibition in the experiment on Plasmodium falciparum [1] came out at 85%; in the experiment with Plasmodium falciparum [2], 8%; with HepG2, 30%.

For `Cc1ccc2c(c1)c(-c1ccccc1)c(-c1ccccc1)n2CC(O)CN1CCN(CC=Cc2ccccc2)CC1` (stereo not given), the figures for the Inhibition in the experiment on Plasmodium falciparum [1], in the experiment on Plasmodium falciparum [2] and with HepG2 were 98%, 98% and 0%, respectively.

As for `Cl.N#Cc1cccc(/C=C/C(=O)NC2CCC(CCN3CCc4ccc(-c5cnccn5)cc4CC3)CC2)c1` (stereo not given), the Inhibition with Plasmodium falciparum [1] is 93%; in the experiment with Plasmodium falciparum [2], 47%; in the experiment with HepG2, 22%.

In the case of `COc1ccc2nc(C)cc(Nc3ccc(Oc4ccc5ccccc5c4)c(Cl)c3)c2c1`, the figures for the Inhibition in the experiment on Plasmodium falciparum [1], in the experiment on Plasmodium falciparum [2] and in the experiment on HepG2 were 100%, 99% and 40%, respectively.

For the compound `CCC(Cc1ccccc1)c1cc(O)c(Cc2ccc(-c3ccccc3)cc2)c(=O)o1` (stereo not given), the Inhibition was determined as 89% with Plasmodium falciparum [1], 0% with Plasmodium falciparum [2] and 3% with HepG2.

For the compound `COc1ccc2ncc(F)c(CCN3CC4CCCC4(CNCc4ccc5c(n4)NC(=O)CS5)C3)c2n1.Cl` (stereo not given), the Inhibition is on record as 87% with Plasmodium falciparum [1], 28% in the experiment on Plasmodium falciparum [2] and 18% in the experiment with HepG2.

With `COc1ccc2nccc([C@@H](O)CN3CCC(NC(=O)Cc4ccc(Br)c5ccccc45)CC3)c2c1`, the Inhibition in the experiment with Plasmodium falciparum [1] turned out to be 98%; in the experiment on Plasmodium falciparum [2], 40%; in the experiment with HepG2, 10%.

As to `COc1ccccc1CN1CCC(NC(=O)c2ccc(-c3cccc(C(F)(F)F)c3)s2)CC1.O=C(O)C(F)(F)F`, the Inhibition worked out at 85% in the experiment on Plasmodium falciparum [1], 12% with Plasmodium falciparum [2] and 83% with HepG2.

Turning to `CCCCOc1ccc(-c2nc3ccccc3[nH]2)cc1`, the Inhibition with Plasmodium falciparum [1] turned out to be 86%; in the experiment with Plasmodium falciparum [2], 82%; in the experiment on HepG2, 21%.

Take `Cc1cc(-c2ccc(CNC3Cc4ccccc4C3)cc2)ccc1S(=O)(=O)NCCN1CCCC1.O=C(O)C(F)(F)F`: the results for the Inhibition in the experiment on Plasmodium falciparum [1], in the experiment with Plasmodium falciparum [2] and in the experiment with HepG2 were 100%, 73% and 99%, respectively.

With `COc1ccc(-c2cc(C(=O)Nc3ccc4[nH]c(-c5ccccc5)nc4c3)[nH]n2)cc1.O=C(O)C(F)(F)F`, the Inhibition in the experiment on Plasmodium falciparum [1] amounted to 90%; in the experiment on Plasmodium falciparum [2], 78%; in the experiment on HepG2, 77%.

As to `CCOC(=O)CN(c1ccc(Br)cc1OCCOc1cc(Br)ccc1N(CC(=O)OCC)C(C)C(=O)OCC)C(C)C(=O)OCC` (stereo not given), the figures for the Inhibition in the experiment with Plasmodium falciparum [1], in the experiment on Plasmodium falciparum [2] and in the experiment on HepG2 were 94%, 6% and 0%, respectively.
